Bioassay records (PubChem)
Compounds with a hit are over-represented: about 3.5% of the library has one in this group of screens.
mHTT-CaM PPI inh – disrupts binding of mutant huntingtin to calmodulin; AlphaScreen His-mHTT/GST-CaM binding, luminescence; hit rate 3.6% among 190,000; inhibition, % at 15 µM;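 further: 0% = both proteins with DMSO and 100% = one protein alone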
Pf apPOL block – Pf-apPOL DNA polymerase inhibition. Recombinant Pf-apPOL, molecular beacon fluorescence, 1.5 h. inhibition, % at 10 µM. hit rate 0.25% among 210,000
Numbers without * were called inactive; . = no result given; ! = not confirmed by another sample. No stated cut-off is given here; in the data, active means inhibition above about 50%; inactive means the rest.

SMILES	mHTT-CaM PPI inh	Pf apPOL block
Cn1ccc2c(-c3cccc(C=O)c3F)cc3c(c21)C1CCC3C1 (stereo unspecified)	27.4	-15.0
COc1ccc(CNc2ccc3c(c2)CCC3)cc1Br	76.8*	4.2
COc1ccc(C=Nc2ccc3c(c2)nc(C)n3C)cc1	6.0	69.0*
CC(=O)Nc1cc(C(=O)NCCN2CCCCC2)c2ccc(C)nc2c1	6.3	24.5
CCOc1ccccc1NC(=O)c1c(NC(=O)C(F)(F)F)sc2c1CCCCC2	7.0	4.4
Cc1cccc(NC(=O)c2cc(I)ccc2Cl)n1	-5.0	-3.6
O=C(Nc1cccc(Cl)c1)c1cccc([N+](=O)[O-])c1	91.6*	-15.9
CC(C)Cc1nn2c(N)c(C=C3C=Nc4ccccc43)c(=O)nc2s1	11.0	-15.2
COc1cc2c(cc1OC)C(C(=O)NCc1cccnc1)C1c3ccccc3CCN1C2=O (stereo unspecified)	-5.0	-3.6
CC(=O)N(C)CC(=O)N1N=C(c2ccc(C)c(C)c2)CC1c1ccc(C)cc1 (stereo unspecified)	58.4*	-2.0
COc1ccc(CN2COc3ccc4c(=O)c(-c5ccccc5)c(C)oc4c3C2)cc1	11.6	-8.6
CC(C)C(=O)N1CCCC(c2ccnc(Nc3ccccc3)n2)C1 (stereo unspecified)	33.5	-4.5
O=C(CCCN1C(=O)c2cccnc2C1=O)NC(c1ccccc1)c1ccccc1	10.0	-29.5
O=C(c1ccc(F)cc1)N1CCC(CCNS(=O)(=O)c2ccccc2F)CC1	27.3	0.0
Cc1cc(Br)ccc1NC(=O)C1C(C=C(Cl)Cl)C1(C)C (stereo unspecified)	-34.0	-1.1
CN1CCN(C(=O)CN(C)S(=O)(=O)c2ccc(Cl)cc2)CC1	-3.7	7.6
CCC(NC(=O)c1cn2cc(C)ccc2n1)c1cccs1 (stereo unspecified)	1.4	-5.6
COc1ccc(OC)c(S(=O)(=O)NCCC2CCN(C(=O)c3ccc(C)cc3)CC2)c1	63.2*	-6.4
Brc1cccc(C2=Nn3c(nnc3-c3ccccn3)SC2)c1	54.4*	.
COc1cc(C(CCN2CCCC2)c2c(OC)cc(OC)c3c(C)cc(=O)oc23)cc(OC)c1OC (stereo unspecified)	10.5	-13.1
Cc1ccc(Cn2ccc(NC(=O)CSc3n[nH]c(C)c3[N+](=O)[O-])n2)cc1	6.0	2.4
O=C(Nc1ccc(-n2nncc2-c2ccccc2)cc1)c1ccc(Br)o1	21.0	-5.0
O=C(CC1CCCCC1)N1CCN(c2nnc3c(Cl)cccn23)CC1	59.7*	-9.9
CC(C)(C)c1ccc(C=C2Oc3cc(O)ccc3C2=O)cc1	3.8	-10.3
COc1ccc(NC(=O)C2CC(=O)N(CCc3c[nH]c4ccc(OC)cc34)C2)cc1 (stereo unspecified)	35.6	9.8
SMILES	mHTT-CaM PPI inh	Pf apPOL block
Cc1nc2c(C(=O)NCC3CCCO3)cnn2c(C)c1Cc1cccc(Br)c1 (stereo unspecified)	96.0*	-3.7
COc1ccc(NCc2ccc(OC)c(OC)c2)cc1	11.1	10.2
CC(=O)Nc1ccc(S(=O)(=O)NCCC2CCN(C(=O)c3ccccc3)CC2)cc1	38.8	-0.3
CCCNC(=O)C1CC(=O)N(CCc2c[nH]c3ccc(Cl)cc23)C1 (stereo unspecified)	28.3	-0.3
Cc1nc2ccccc2c(=O)n1Cc1cccnc1	-0.2	-2.9
Nc1ccc(N)c2c1C(=O)c1c(N)ccc(N)c1C2=O	92.0*	-2.5
O=C(Cn1c(-c2ccccc2F)nc2ccccc2c1=O)Nc1ccc(F)c(Cl)c1	91.0*	-0.8
COc1ccc(C(CCN2CCCC(C)C2)c2c(OC)cc(OC)c3c2OC(=O)CC3c2cc(OC)c(OC)c(OC)c2)cc1 (stereo unspecified)	53.6*	-1.7
CCOc1ccc(C2=NC3(CCN(C(C)=O)CC3)NC(c3ccccc3O)C2)cc1 (stereo unspecified)	51.0*	1.9
Cc1ccc2ccc(C(Nc3ccccn3)c3ccc(N(C)C)cc3)c(O)c2n1 (stereo unspecified)	100.0*	3.6
COc1cc(/C=C(\C#N)c2[nH]nc(N)c2C#N)ccc1O	53.7*!	10.0
COc1cc(C(CCN2CCOCC2)c2c(OC)cc(OC)c3c(C)cc(=O)oc23)cc(OC)c1OC (stereo unspecified)	28.2	-11.8
COc1ccc(N(C)C(=O)c2nc(C)n(C3CCN(C)CC3)c2C)cc1	76.4*	6.0
O=S(=O)(c1ccc2c(c1)Cc1ccccc1-2)N1CCOCC1	-5.3	.
Cn1nc(C(=O)NCc2ccccc2)c2c1CCN(C(=O)c1ccccc1F)C2	52.7*	-4.9
Cc1ccc(S(=O)(=O)N=C2C=C(Nc3cccc(C(=O)O)c3)C(=O)c3ccccc32)cc1	62.0*	3.9
